Measurements: PubChem BioAssay (NCI)
Compounds without any hit were thinned out: in the full panel of roughly 79,000, 15% have a hit. Unmarked numbers belong to inactive results. Active and inactive are the calls of the source. Rule as the data show it: active = growth inhibition above about 70%; inactive = the rest.

What was measured:
[1] = NCI Yeast Anticancer Drug Screen. Data for the rad50 strain (AID 155);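 also: 0% = growth of vehicle-only cultures of the same strain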; conditions: S. cerevisiae rad50 strain growth inhibition, active compounds read high
Outline: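 Yeast carrying a defined DNA repair defect were exposed to test compounds, and growth was compared with vehicle-treated controls to give percent inhibition.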

[2] = NCI Yeast Anticancer Drug Screen. Data for the mec2-1 strain (AID 157); conditions: S. cerevisiae mec2-1 strain, active compounds read high
Outline: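 Cells of the genetically defined mec2-1 yeast strain are incubated with test compound. Inhibition of growth is calculated against vehicle-treated controls.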

[3] = NCI Yeast Anticancer Drug Screen. Data for the sgs1 mgt1 strain (AID 161);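 also: 0% = growth of cultures given vehicle only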; conditions: S. cerevisiae sgs1 mgt1 strain, active compounds read high
Outline: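 Mutant yeast exposed to compound; growth scored against vehicle-only wells.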

[4] = NCI Yeast Anticancer Drug Screen. Data for the cln2 rad14 strain (AID 165);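 also: 0% = growth equal to vehicle treated cultures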; conditions: S. cerevisiae cln2 rad14 strain, active compounds read high
Outline: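 The screen exposed genetically defined yeast (cln2 rad14) to test compounds and scored growth inhibition relative to vehicle-treated controls.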

[5] = NCI Yeast Anticancer Drug Screen. Data for the bub3 strain (AID 167); conditions: S. cerevisiae bub3 mutant strain, active compounds read high
Outline: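 Compounds were applied to a genetically altered yeast strain carrying a cell-cycle control defect. Growth inhibition was scored against vehicle-treated controls.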

[6] = NCI Yeast Anticancer Drug Screen. Data for the mlh1 rad18 strain (AID 175); conditions: S. cerevisiae mlh1 rad18 strain growth inhibition, active compounds read high
Outline: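 Compound-treated yeast growth, normalised to vehicle controls. Strain bears defined DNA repair mutations.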

[7] = at 5.0 µM (retest, dose inferred, filed as 0.5)
[8] = at 50.0 µM (retest, dose inferred, filed as 5.0)

Compound | growth inhibition [1, 7] | growth inhibition [1, 8] | growth inhibition ([1]; at 50.0 µM) | growth inhibition [2, 7] | growth inhibition [2, 8] | growth inhibition ([2]; at 50.0 µM) | growth inhibition [3, 7] | growth inhibition [3, 8] | growth inhibition ([3]; at 50.0 µM) | growth inhibition [4, 7] [%] | growth inhibition [4, 8] | growth inhibition ([4]; at 50.0 µM) | growth inhibition [5, 7] | growth inhibition [5, 8] | growth inhibition ([5]; at 50.0 µM) | growth inhibition [6, 7] | growth inhibition [6, 8] | growth inhibition ([6]; at 50.0 µM)
CC(C)(C)[Si](C)(C)OCC1OC(n2cc(I)c(N)nc2=O)C(O[Si](C)(C)C(C)(C)C)C1O[Si](C)(C)C(C)(C)C (stereo not given) | 48% | 97% (active) | 27.1% | 9% | 98% (active) | 60.8% | 85% (active) | 98% (active) | 36.1% | 1 | 51% | 32.3% | 9% | 99% (active) | 38.4% | 33% | 94% (active) | 86.7% (active)
N#Cc1cn(-c2c3ccccc3nc3ccccc23)c(=O)[nH]c1=O | 16% | 67% | 58.4% | -9% | 52% | 39.9% | 3% | 30% | 49.6% | 21 | 70% (active) | 48.3% | 15% | 59% | 21.8% | 14% | 77% (active) | 76.2% (active)
N#C/C(=C\C(Cl)=C/c1ccccc1)C(N)=S | 68% | 97% (active) | 50.1% | 45% | 99% (active) | 40.5% | 91% (active) | 98% (active) | 43.2% | 16 | 95% (active) | 98% (active) | 79% (active) | 98% (active) | 99% (active) | 86% (active) | 98% (active) | 40.4%
CCOCCOC(=O)C(C)O (stereo not given) | 9% | -1% | 9.25% | -1% | -3% | 27.1% | -2% | 3% | -3.1% | 5 | 2% | 45.3% | 6% | 14% | 9.25% | 7% | -2% | -7.1%
COC(=O)c1cccc2cccc(C(=O)Nc3ccc(C)cc3C)c12 | 74% (active) | 99% (active) | 86.2% (active) | 79% (active) | 99% (active) | 91.9% (active) | 60% | 99% (active) | 83.2% (active) | 33 | 99% (active) | 87.7% (active) | 76% (active) | 92% (active) | 90.5% (active) | 90% (active) | 99% (active) | 89.7% (active)
Cc1c(N=Nc2ccc(Br)cc2)c(-c2ccccc2)nn1C(N)=S | -2% | 93% (active) | 97.7% (active) | 1% | 97% (active) | 97.5% (active) | 7% | 97% (active) | 98% (active) | -4 | 94% (active) | 95.4% (active) | 7% | 95% (active) | 96.5% (active) | 0% | 97% (active) | 97.7% (active)
Cc1ccccc1C(=O)c1ccc(O)c2ccccc12 | -6% | 90% (active) | 99.4% (active) | 4% | 82% (active) | 94.5% (active) | 9% | 94% (active) | 64.3% | -10 | 65% | 29.3% | 4% | 71% (active) | 55.2% | 32% | 94% (active) | 99.4% (active)
CC1=C(C)C(=O)C(CNCc2ccccc2)=[C-]C1=O.[Co].[c-]1[c-][c-][cH-][c-]1 | 6% | -13% | 45.8% | -3% | 26% | 35.6% | 5% | 19% | 44.8% | 7 | 10% | 51.1% | 11% | 15% | 19.1% | 6% | 3% | 32.3%
COC(=O)/C(=C/C=C(c1ccccc1)c1ccccc1)N(C(C)=O)C(C)=O | 0% | 13% | 99.4% (active) | 2% | 25% | 99.6% (active) | 1% | 67% | 99.6% (active) | 3 | 7% | 99.4% (active) | -1% | 11% | 99.7% (active) | -3% | 39% | 99.6% (active)
Cc1cc(NCCCN(C)C)c2cc3ccc4cccc5ccc(c2n1)c3c45 | 1% | 54% | 95.2% (active) | -12% | 23% | 90.4% (active) | -3% | 47% | 94.8% (active) | -2 | 25% | 63.8% | -2% | 20% | 94.5% (active) | -2% | 58% | 97.3% (active)
